Consider 49 compounds from PubChem BioAssay AID1851 (National Center for Advancing Translational Sciences (NCATS), 2009).

Each structure is given as a SMILES string. Out of some 16,000 compounds screened, about 5,700 (36%) were called active. Roughly 24% stayed inconclusive and do not appear here. Calls follow the shape of the dose curve; as a rule, active = well fitted curve in the direction sought with a large enough effect; inconclusive = small, poorly fitted or top-dose-only effect, or effect the other way; inactive = no such curve, though single readings can be large or run the other way. Some of the results follow.

Usually AC50 stands for the midpoint of the concentration-response curve, whichever way the signal moves.
% is scaled to controls: 0 for no effect and ±100 for the full control effect.

Cytochrome P450 1A2 (Homo sapiens), sequence (P05177 whole entry, looked up): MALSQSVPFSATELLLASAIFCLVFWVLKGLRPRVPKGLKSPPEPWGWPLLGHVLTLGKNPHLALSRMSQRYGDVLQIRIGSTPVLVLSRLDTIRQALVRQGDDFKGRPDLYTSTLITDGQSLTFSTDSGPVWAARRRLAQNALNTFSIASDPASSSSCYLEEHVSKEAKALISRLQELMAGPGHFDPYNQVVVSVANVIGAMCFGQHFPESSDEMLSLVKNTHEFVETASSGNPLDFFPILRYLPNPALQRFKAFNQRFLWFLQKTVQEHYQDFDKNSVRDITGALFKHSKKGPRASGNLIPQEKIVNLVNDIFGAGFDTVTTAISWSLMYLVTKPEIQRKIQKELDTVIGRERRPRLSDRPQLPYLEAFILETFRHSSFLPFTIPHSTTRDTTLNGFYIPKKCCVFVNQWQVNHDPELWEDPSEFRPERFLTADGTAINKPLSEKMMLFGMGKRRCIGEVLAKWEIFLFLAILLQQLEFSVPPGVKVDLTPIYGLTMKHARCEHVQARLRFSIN

The assay has as its target Cytochrome P450 1A2 (Homo sapiens) (UniProt P05177). The assay can be described thus: Cytochrome panel assay with activity outcomes. The note with it: recombinant CYP, pro-luciferin dealkylation, luminescence, p450-cyp1a2; series mostly up to 57.1 µM; activity, negative = inhibition: at the top concentration.
Turning to `O=C(O)/C=C(/C(=O)O)[C@]12CCN3CC4=CCO[C@@H]5CC(=O)N[C@@H]1[C@H]5[C@H]4C[C@H]32`, the activity, negative = inhibition was -15% [at 2.29 µM] (inactive).

For the compound `C[C@@H](NCc1cc(Br)cc2[nH]c(=O)c(=O)[nH]c12)P(=O)(O)O`, the “activity, negative = inhibition” value was -9.6% (inactive).

With `Cc1ccc(CCNC(=O)C2CC(c3ccccc3[N+](=O)[O-])=NO2)cc1` (centres undefined), the AC50 is 6.31 µM (active).

`Cn1ccnc1SCC(=O)Nc1sccc1C#N`: the AC50 is 3.16 µM (active).

For the compound `Cc1ccc(O)c(C(=O)c2cc(C#N)c(=O)n(-c3c(C)n(C)n(-c4ccccc4)c3=O)c2)c1`, the “activity, negative = inhibition” value was -22% (inactive).

For the compound `CCc1c2c(nc3c(C(C)C)cccc13)-c1cccc(=O)n1C2`, the concentration at half-maximal activity (AC50) was 0.398 µM (active).

Turning to `COC(=O)[C@@H]1CC[C@H](C)[C@@H](c2ccc(C)cc2)N1C(=O)c1ccc(/C=N\OC[C@@H](C)[C@H](OCc2ccccc2)C(C)C)cc1`, the activity, negative = inhibition is -8.55% [at 11.4 µM] (inactive).

Consider `CCNc1ncc2nc(-c3ccccc3)c(=O)n(CCC#N)c2n1`, for which the half-maximal activity concentration (AC50) was 3.16 µM (active).

With `Cc1cccc(OCCSCc2nc3ccccc3[nH]2)c1`, the concentration at half-maximal activity (AC50) is 2.24 µM (active).

Turning to `Cc1ccc(S(=O)(=O)N[C@H](CO)C(=O)O)cc1`, the activity, negative = inhibition was -12% [at 11.4 µM] (inactive).

With `Cc1cc(S(=O)(=O)NCCCN2CCOCC2)ccc1F`, the “activity, negative = inhibition” value is -23% (inactive).

Take `CC1=C(C#N)C(Nc2ccc(Cl)cn2)(C(F)(F)F)C(=O)N1` (centres undefined): the “activity, negative = inhibition” value was -10.6% (inactive).

Take `CCCCCCCNS(=O)(=O)c1cccc2c(Cl)cccc12`: the half-maximal activity concentration (AC50) was 6.31 µM (active).

`Cn1c(SCC(=O)N2CCN(S(=O)(=O)c3ccccc3)CC2)nc2ccccc21`: the “activity, negative = inhibition” value is -17.9% (inactive).

With `Cn1c(O)c(C(C#N)=C2N=c3ccccc3=N2)c2ccccc21`, the half-maximal activity concentration (AC50) was 1.58 µM (active).

With `Cc1cc(-c2cccs2)nc(-n2cccc2)n1`, the AC50 was 3.16 µM (active).

As for `C/C(=C/C(=O)NCc1ccccc1)C(=O)O`, the “activity, negative = inhibition” value is -3.03% (inactive).

In the case of `CCC(=O)N[C@@H]1CCc2cccc(OC)c2C1`, the half-maximal activity concentration (AC50) is 12.6 µM (active).

For `COC(Cn1c(C)c(C(C)=O)c(C(C)=O)c1C)OC`, the “activity, negative = inhibition” value was -7.78% (inactive).

On to `CC(=O)c1nnn(-c2nc(N)nc(N(c3ccccc3)c3ccccc3)n2)c1C`, for which the AC50 was 22.4 µM (active).

As for `CN1CCN(c2ncc3nc(-c4cc(F)cc(F)c4)c(=O)n(C4CC4)c3n2)CC1`, the AC50 was 15.8 µM (active).

With `Cc1ccc([N+](=O)[O-])cc1N=C(c1cccc([N+](=O)[O-])c1)N1CCOCC1`, the “activity, negative = inhibition” value was 1.83% (inactive).

In the case of `O=C1C2Sc3[nH]c(=O)sc3C(c3ccccc3)C2C(=O)N1c1ccc(Cl)cc1` (centres undefined), the “activity, negative = inhibition” value is -26.8% (inactive).

In the case of `CC(=O)Nc1ccc(OCC(O)Cn2cnc3ccccc32)cc1` (centres undefined), the “activity, negative = inhibition” value is -3.03% (inactive).

Regarding `O=C(O)CN1CCN(Cc2ccc(F)cc2Cl)C1=O`, the AC50 was 5.62 µM (active).

On to `CCc1ccc2c(c1)c(N=NC1=NC(=O)CS1)c(O)n2CC`, for which the AC50 was 1.41 µM (active).

In the case of `C/C(CCC(=O)OC[C@@H]1O[C@H](C#Cc2ccccc2)C=C[C@@H]1Oc1ccc(C)cc1)=N/OC[C@@H](O)[C@H]1O[C@H]2OC(C)(C)O[C@H]2[C@@H]1O`, the activity, negative = inhibition was 2.38% [at 11.4 µM] (inactive).

As for `Cc1onc(-c2ccccc2Cl)c1C(=O)Nc1nnc(Cc2ccc(Cl)cc2)s1`, the “activity, negative = inhibition” value is -24.7% (inactive).

In the case of `O=C(O)Cn1c(-c2ccccc2)nc2ccccc21`, the “activity, negative = inhibition” value was -14.9% (inactive).

Turning to `O=C1c2cccc3c(Cl)ccc(c23)C(=O)N1O`, the AC50 is 3.16 µM (active).

As to `CC(=O)N1CCC2(CCN(Cc3nccs3)CC2)CC1`, the “activity, negative = inhibition” value was -13.5% (inactive).

In the case of `COc1ccc(/C(O)=C(\C#N)c2nc3ccccc3n2C)cc1OC`, the AC50 is 5.01 µM (active).

On to `COC(=O)CCCC(=O)O`, for which the “activity, negative = inhibition” value was -7.34% [at 2.29 µM] (inactive).

Consider `COc1ccc2c(c1)Cc1sc(NC(=O)c3ccco3)nc1-2`, for which the AC50 is 3.16 µM (active).

Regarding `COCCn1c(=O)c(-c2ccc(Cl)cc2)nc2cncnc21`, the half-maximal activity concentration (AC50) was 0.2 µM (active).

Turning to `CSc1ccc(NC(=O)Nc2cc(C)ccn2)cc1`, the concentration at half-maximal activity (AC50) was 0.501 µM (active).

Regarding `Cn1c(=O)c2c(ncn2CC(COCc2ccccc2Cl)OCc2ccccc2Cl)n(C)c1=O` (centres undefined), the “activity, negative = inhibition” value is -8.25% (inactive).

As to `COc1ccc(Nc2ncc3nc(-c4cccs4)c(=O)n(Cc4cccc(OC)c4)c3n2)cc1`, the “activity, negative = inhibition” value was -8.5% (inactive).

`Cc1ccc(N=Cc2cc(C)n(C3CCCC3)c2C)cc1`: the half-maximal activity concentration (AC50) is 10 µM (active).

For `O=c1[nH]c(=S)[nH]c2c1CN(CCCN1CCOCC1)CN2`, the “activity, negative = inhibition” value was -13.5% [at 2.29 µM] (inactive).

With `O=C(O)/C=C\c1cnc[nH]1`, the “activity, negative = inhibition” value was -4.95% (inactive).

Turning to `O=C(COc1ccc2ccccc2c1)Nc1ccc(Cc2ccncc2)cc1`, the AC50 was 0.112 µM (active).

For `COc1cccc(-c2cc(N(C)Cc3ccco3)ncn2)c1`, the AC50 is 0.794 µM (active).

With `CC(O)CN(CCC(N)=O)CCC(N)=O` (centres undefined), the “activity, negative = inhibition” value is 6.43% (inactive).

Consider `CN(C(=O)COc1cccc(Br)c1)C1CCS(=O)(=O)C1` (centres undefined), for which the “activity, negative = inhibition” value is -26.4% (inactive).

Regarding `CCCN1CCN(C(=O)CN2C(=O)CC(C)(C)S(=O)(=O)c3ccccc32)CC1`, the “activity, negative = inhibition” value is -7.7% (inactive).

With `COCC(=O)N1CCC2(CCCN(C(=O)Nc3cccc(F)c3)C2)CC1`, the “activity, negative = inhibition” value was -18% (inactive).

Turning to `COc1ccccc1-c1nc(NC2CC2)c2ccccc2n1`, the concentration at half-maximal activity (AC50) was 0.316 µM (active).

Turning to `COc1ccc(CNc2ncnc3ccc(-c4ccc(N(C)C)cc4)cc23)c(OC)c1`, the concentration at half-maximal activity (AC50) is 2.51 µM (active).
